# Values joined by “and” are separate entries in the source; they are usually repeats but may differ in a detail not shown here. Equal entries are not always repeated. Active and inactive are the calls of the source. How the source made its calls: active means hit-call score of the fitted dose curve at least 0.9, where 1 is the maximum; inactive means score below 0.9.
# Assay: CCTE_Shafer_MEA_dev_mutual_information_norm: CCTE's Neural Network Formation Assay for Mutual Information Normalization, Shafer Lab (AID 2284091);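 on AC50: potency is for a decrease in mutual information relative to DMSO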
# Method: CCTE_Shafer_MEA_dev assay is conducted using Axion Biosystems 48 well microelectrode array (MEA) plates and Maestro recording system. Each well of the MEA plate contains a grid of 16 microelectrodes embedded in the culture surface. Electrically active cells, such as neurons, can be cultured over the electrodes, and electrical activity in these cells can be recorded extracellularly. The spontaneous firing of neurons is captured from each electrode on a microsecond timescale providing both temporally and spatially precise data. […] The CCTE_Shafer_MEA_dev assay uses primary cultures of rat cortical neurons. Recordings are made on days post-plating 5, 7, 9 and 12. As these cultures mature over time, neural networks develop functional activity and form cohesive networks in which electrical activity can be highly coordinated. CCTE_Shafer_MEA_dev_mutual_information_norm is 1 of 19 assay components of the CCTE_Shafer_MEA_dev assay. It is a measure of shared information between electrodes during a recording in a microelectrode array (MEA) using Axion Biosystems Maestro 768 channel amplifier with the AxIS adaptive spike detector. To collapse across multiple recordings made on days post-plating 5, 7, 9 and 12, the trapezoidal area-under-the-curve of the component is calculated.Data from the assay component CCTE_Shafer_MEA_dev_mutual_information_norm was analyzed into 1 assay endpoint. This assay endpoint, CCTE_Shafer_MEA_dev_mutual_information_norm, was analyzed in the negative analysis fitting direction relative to DMSO as the negative control and baseline of activity. Using a type of functional reporter, gain or loss-of-signal activity can be used to understand electrical activity.
# On the day prior to culture, each well was coated thoroughly with 150 uL of 0.05% polyethyleneimine (PEI, Sigma Cat P3143) in 50 mM HEPES (Sigma Cat H7523) at a pH of 8. The plate was incubated at 37C for one hour. PEI was rinsed out with 500 uL of sterile water three times. Plates were stored at 4C until the day of culture. This culture was plated at a seeding density of 1.5 x 10^5 cells/well on a 48-well MEA plate, prepared as described above. Cells were administered via a 25 uL media/laminin ([…]; Sigma Cat L2020-1MG) drop directly onto the microelectrode array, as adding the cells with the laminin results in better attachment than pre-coating with laminin. After 2 hours, an additional 475 uL of cortical media was added and the cells returned to the incubator. Exposure starts at day 0 of plating and is continued over twelve days of network development until the experiment is terminated. Cells are fed with fresh medium on DIV 5 and 9, following the recordings on those days. The entire volume of media in the well is exchanged and any vehicle or compound treatment is renewed. Complete details are found in OP-NHEERL/ISTD/SBB/TJS/2015-03-r0 (available on request, email shafer.tim@epa.gov). Measurement of the electrical activity is non-invasive, and recordings can be made from the same plate over multiple different days of the culture. In cortical neurons, this allows for the measurement of extracellular action potentials over the period during which networks form in the MEA plate.
Structure (SMILES),AC50,outcome
Clc1ccc(C(c2ccccc2Cl)C(Cl)(Cl)Cl)cc1 (configuration not stated),0.0113 µM (active),
c1cc2ccc3cccc4ccc(c1)c2c34,,inactive
CCC(C)(c1ccc(O)cc1)c1ccc(O)cc1,,inactive
ClC(Cl)=C(c1ccc(Cl)cc1)c1ccc(Cl)cc1,2.19 µM (active),
O=C(O)C(F)(F)C(F)(F)C(F)(F)C(F)(F)C(F)(F)F,,inactive
NS(=O)(=O)C(F)(F)C(F)(F)C(F)(F)C(F)(F)C(F)(F)C(F)(F)C(F)(F)C(F)(F)F,,inactive
Oc1ccc(C(c2ccc(O)cc2)(C(F)(F)F)C(F)(F)F)cc1,,inactive
ClC1=C(Cl)[C@]2(Cl)[C@@H]3[C@H]4C[C@H]([C@@H]5O[C@H]45)[C@@H]3[C@@]1(Cl)C2(Cl)Cl,,inactive
O=S(=O)(O)C(F)(F)C(F)(F)C(F)(F)C(F)(F)C(F)(F)C(F)(F)F,,inactive
O=S(=O)(O)C(F)(F)C(F)(F)C(F)(F)C(F)(F)F,,inactive
C=CC(N)=O,,inactive
CCOP(=S)(OCC)SCSC(C)(C)C,23.4 µM (active) and 21.7 µM (active),
O=C(O)C(F)(F)C(F)(F)C(F)(F)C(F)(F)C(F)(F)C(F)(F)C(F)(F)C(F)(F)F,,inactive
CO/C=C(/C(=O)OC)c1ccccc1COc1cccc(C(F)(F)F)n1,183 nM (active) and 312 nM (active),
ClC1=C(Cl)[C@]2(Cl)[C@@H]3[C@@H](Cl)[C@H]4O[C@H]4[C@@H]3C1(Cl)C2(Cl)Cl,,inactive
COc1ccc(O)c(C(C)(C)C)c1,,inactive
ClC1=C(Cl)[C@]2(Cl)[C@@H]3[C@@H]4C[C@@H]([C@H]5O[C@@H]45)[C@@H]3[C@@]1(Cl)C2(Cl)Cl,15 µM (active),
